We go through 23 sequences from the OligoGym collection.
Further: reference of the scale not given here.

For one assay, the target named is CAPRIN1. The assay can be described thus: pooled miR-30 sensor sort-seq; sequence = guide strand. As to conditions: shRNA.
TTGACTGAAAAACACGCTCAAC registered a sensor-assay potency score (higher = more potent) of -1.28. Still for that read-out and setting: the result for TAGATAATAACTCTTCTGGTAA reads -0.812; that for TAACATATTATGGTACACTGGC, 0.119; that for TATTGTTTTCTGAATATCTTGA, 0.459.

With AATATCTTGACTTAGTGCCATG, the sensor-assay potency score (higher = more potent) was -1.68. The sequence TACAGGAACTTGATTAGGCTGA had a sensor-assay potency score (higher = more potent) of 0.0825.

The sequence TTTCTGAATATCTTGACTTAGT returned a sensor-assay potency score (higher = more potent) of -0.78. TTACATACTCTGTTGATTCAAC returned a sensor-assay potency score (higher = more potent) of 0.0551. TTTCTTGTCGATCACCCCGAGA gave a sensor-assay potency score (higher = more potent) of -1.14. As for TTTACATTGATTCCACTGCTAT, the sensor-assay potency score (higher = more potent) was -0.568. Consider TTGATAGCCAGAGTAATCCCGG, for which the sensor-assay potency score (higher = more potent) is -0.0464.

A further assay addresses CASK. Described as above. As to conditions: shRNA.
The sequence TTTTGAAACTGTACCAGCCGAA yielded a sensor-assay potency score (higher = more potent) of -0.413.

For TAAAATACGCTTTAGTTCCTTT, the sensor-assay potency score (higher = more potent) was -0.108.

Sequence TAGTAGTGTGTGAAGATGCTGA registered a sensor-assay potency score (higher = more potent) of 0.139. Sequence TAAAGCATTCCATCTGAGCTAT had a sensor-assay potency score (higher = more potent) of -0.371.

Sequence TAAGATGTCAGACTCCTTCTGC came in with a sensor-assay potency score (higher = more potent) of 0.313.

As to TTCATGTGCCACTACGTCGTGA, the sensor-assay potency score (higher = more potent) is -0.762.

For ATTTGTGACTTGACACAGCGGC, the sensor-assay potency score (higher = more potent) turned out to be 0.473. TACATCGTCGTACAACACTGAA came in with a sensor-assay potency score (higher = more potent) of -1.22. Turning to TTGTGCTCTTACATAGATCTGT, the sensor-assay potency score (higher = more potent) is 0.417. In the case of TTTCTCTGTTGATACATCGTCG, the sensor-assay potency score (higher = more potent) was -0.203. The sequence TTACATAGATCTGTCGTCCTTT came in with a sensor-assay potency score (higher = more potent) of 0.751. On to TATATGTCTCCAATAACTCTAC, for which the sensor-assay potency score (higher = more potent) is -0.605.
